Each structure is given as a SMILES string. The panel holds about 83,000 compounds, 20% with a hit somewhere; the sample as a whole holds those more often.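 Growth was measured after 48 h exposure to one concentration of compound in 96-well plates. Values under 10 count as active.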 A number with no mark means an inactive call. Activity calls are given as the source filed them.

This passage reports growth results from PubChem BioAssay (NCI).

The test system of the assay is 786-0 renal. The experiment in a line: NCI-60 one-dose screen, 48 h (100 = growth as untreated, 0 = no growth, -100 = all killed). The settings on record: 10 µM unless noted.
For `Clc1cccc(Nc2ncnc3ccc(-c4cnc5[nH]ccc5c4)cc23)c1`, the growth is -19.6% (active).
The value for `Nc1cc(C(=O)NC[C@H]2CN(c3ccc(N4CCC(C(=O)O)CC4)cc3)C(=O)O2)ccc1Cl` was 101%.
The value for `N#CSCC1CC(O)(c2ccccc2)CC(c2ccc(F)cc2)O1` (stereo not given) was 0.242% (active); that for `CCOC(=O)c1ccc2c(c1)nc(-c1ccccc1)n2C1CCCCC1` was 88.5%; that for `Cc1cn(-c2cc(NC(=O)c3cncc(C#Cc4cnc(N)c5ncccc45)c3)cc(C(F)(F)F)c2)cn1` was 71.6%.
The result for `CCN(CC)Cc1cc(C=C2C(=O)NC(=S)NC2=O)cc(OC)c1O` reads 104%.
Turning to `COc1cc(/C=C/C(=O)c2ccc(F)cc2)ccc1OCCCCOc1ccc(/C=C/C(=O)c2c(C)nc3ccccc3c2C)cc1OC`, the growth is 86.7%.
The result for `O=C1/C(=C/c2cccc(F)c2)CN(C(=O)C(Cl)Cl)C/C1=C\c1cccc(F)c1` reads -77% (active).
The result for `N#Cc1ccc(O)c(C2=NCC(c3ccccc3)O2)c1` (stereo not given) reads 33.2%; that for `N=C(N)c1ccc(-c2ccc(-c3ccccc3)o2)cc1`, -86% (active).
Consider `COC12C=C/C(=C(/C(=O)OCc3ccncc3)C(=O)CCCCCCCCC3(OC)C=C/C(=C(/C(=O)OCc4ccncc4)C(=O)CCCCCCCC1)O3)O2`, for which the growth was -50.9% (active).
For `COC(=O)/C=C1/SC(=Nc2cccc(OC)c2)N(CCc2c[nH]c3ccc(O)cc23)C1=O`, the growth was 74.3%.
For `Cn1ccnc1C(=O)/C=C/c1ccc(CC(=O)Nc2cc(C(F)(F)F)cc(C(F)(F)F)c2)cc1`, the growth is 65.6%.
In the case of `CS(=O)(=O)Nc1cc(-c2ccc3ncnc(Nc4ccc5c(cnn5Cc5ccc(F)cc5)c4)c3c2)cnc1Cl`, the growth is 48.3%.
The value for `CCSc1nc2scc(C)c2c(=O)[nH]1` was 94%.
The result for `Fc1cccc(Oc2ccc(Nc3ncnc4ccc(OCCCN5CCOCC5)cc34)cc2Cl)c1` reads 51.9%; that for `O=C(Nc1cccc2ccccc12)NC1CC1`, 101%.
The value for `Clc1ccc2c(NC3CCC(N4CCOCC4)CC3)ccnc2c1` (stereo not given) was 70.6%.
Turning to `Cc1cc(N2CCN(CCNc3ccnc4cc(Cl)ccc34)CC2)nc(N2CCOCC2)n1`, the growth was 74%.
The value for `c1cnc2c(-c3nc4ccc5[nH]ncc5c4c4c3CCCC4)c[nH]c2c1` was 32.5%; that for `O=C(O)c1ccc(-n2cc(/C=N/Nc3ccccc3)c(-c3ccc(F)cc3F)n2)cc1` was 71.5%.
Consider `C=C(CBr)[C@@H]1CC[C@]2(C(=O)O)CC[C@]3(C)[C@H](CC[C@@H]4[C@@]5(C)CCC(=O)C(C)(C)[C@@H]5CC[C@]43C)[C@@H]12`, for which the growth is 106%.
The result for `O=C(CSC(=S)n1cnnc1)NC(=O)c1ccccc1` reads 104%.
With `CC(C)(C)CC(C)(C)NC(=O)Nc1ncccc1OCc1ccccc1`, the growth was 98.5%.
For the compound `Oc1ccc(Cl)cc1/C=N\NC(=S)N/N=C/c1cc(Cl)ccc1O`, the growth is 21.4%.
Consider `CCc1ncnc2c1ccn2C(C)c1ccc(OC)c(F)c1` (stereo not given), for which the growth is 74.9%.
`C/C(=N\O)c1ccc(Cl)cc1`: the growth was 107%.
Take `CN(C)CCNC(=O)c1cc2c3cc(Cl)ccc3[nH]c2c2ncccc12`: the growth is 11.4%.
The result for `O=C(/C=C/c1ccco1)Nc1ncc(Cc2cccc(C(F)(F)F)c2)s1` reads 12.6%; that for `Cc1cc(S(=O)(=O)/N=C(\N)n2nc(C)c(C)c2C)c(SCc2ccccc2)cc1Cl`, 77.2%; that for `CN(c1cc2ncc(=O)[nH]c2cc1NC(N)=NCc1ccc(Cl)cc1)C1CCCCC1`, 68.5%.
With `COc1cc(-c2nc3sccn3c2-c2ccnc(NCCNS(=O)(=O)c3ccccc3)n2)ccc1F`, the growth is 61.4%.
Consider `O=C(Nc1cccc(-c2ccc(N3CCOCC3)nn2)c1)Nc1cccc(C(F)(F)F)c1`, for which the growth was 92.1%.
The result for `COCCNC(=O)Nc1ccc2nc(-c3cccs3)c(-c3cccs3)nc2c1` reads 96.9%.
Take `O=C1/C=C/[C@@H](O)[C@@H]2C[C@@H](O)C[C@H]2/C=C/CCC[C@H](CCc2ccccc2)O1`: the growth was -54.7% (active).
The value for `CC(=O)Oc1ccc(/C(=C(\C)c2ccc(Cl)cc2)c2ccc(OCCN3CCCCC3)cc2)cc1` was -35.5% (active); that for `N#Cc1nc(-c2ccc(F)cc2)oc1S(=O)(=O)N1CCOCC1` was 87.6%.
Take `C#CCNC(=O)[C@H](CC)[C@H]1CC[C@H](C)[C@H]([C@@H](C)[C@H](O)[C@H](C)C(=O)[C@H](CC)C2O[C@]3(C=CC(=O)[C@]4(CC[C@@](C)([C@H]5CC[C@](O)(CC)[C@H](C)O5)O4)O3)[C@H](C)C[C@@H]2C)O1` (stereo not given in full): the growth is 70.5%.
Consider `COc1ccc(CNc2c3ccccc3nc3ccccc23)cc1`, for which the growth was 32.4%.
The result for `Clc1cc(Cl)c(Cl)c(-c2nnc(SCc3ccncc3Br)o2)c1` reads 93.7%.
